The record followed here is PubChem BioAssay AID1851 (National Center for Advancing Translational Sciences (NCATS), 2009).

Structures are written as SMILES. “And” between values parts separate entries of the source, which are not always exact repeats. Equal entries are not always repeated. Hit rate of the full screen: of about 16,000 compounds, about 5,800 (36%) were called active. Inconclusive results (about 23%) are left out. Calls come from the whole dose curve; as a rule, active = well fitted curve in the direction sought with a large enough effect; inconclusive = small, poorly fitted or top-dose-only effect, or effect the other way; inactive = no such curve, though single readings can be large or run the other way. The list shows a part of the results. More than one record can exist for a structure, and the calls need not agree.
% is set by controls: 0 for no effect and ±100 for the full control effect.

In this assay the target is Cytochrome P450 2C19 (Homo sapiens) (UniProt P33261). As to the kind of experiment: Cytochrome panel assay with activity outcomes. To be noted: recombinant CYP, pro-luciferin dealkylation, luminescence, p450-cyp2c19; series mostly up to 57.1 µM; activity, negative = inhibition: at the top concentration.
Chain of Cytochrome P450 2C19 (Homo sapiens) (P33261 whole entry, looked up): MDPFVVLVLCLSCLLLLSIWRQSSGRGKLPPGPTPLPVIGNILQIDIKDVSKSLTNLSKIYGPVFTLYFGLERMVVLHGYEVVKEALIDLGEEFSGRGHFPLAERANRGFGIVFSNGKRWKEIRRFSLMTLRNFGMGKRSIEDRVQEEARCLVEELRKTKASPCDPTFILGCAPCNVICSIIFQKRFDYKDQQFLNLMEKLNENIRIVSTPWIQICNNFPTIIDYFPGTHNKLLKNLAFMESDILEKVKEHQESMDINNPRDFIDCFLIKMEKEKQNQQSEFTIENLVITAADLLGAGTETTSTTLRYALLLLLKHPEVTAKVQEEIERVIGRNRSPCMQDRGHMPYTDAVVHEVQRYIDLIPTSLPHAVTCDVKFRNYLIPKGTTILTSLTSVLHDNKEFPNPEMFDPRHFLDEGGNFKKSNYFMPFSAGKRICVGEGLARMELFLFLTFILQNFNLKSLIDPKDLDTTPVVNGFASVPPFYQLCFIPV
One may read the AC50 as the concentration at which the activity in the assay is half-maximal. As for `Cc1ccc(CSC(N)=Nc2ccccc2)cc1C`, the AC50 is 2 µM (active).

In the case of `O=C(O)c1ccccc1N[C@H](c1ccccc1)c1ccc2cccnc2c1O`, the AC50 is 3.98 µM (active).

In the case of `O=C(NC1(C(F)(F)F)NC(=O)N(Cc2cccnc2)C1=O)c1ccccc1` (stereo not drawn), the AC50 was 15.8 µM (active).

In the case of `O=C(O)COc1ccc(OCCNC[C@@H](O)COc2ccccc2)cc1`, the “activity, negative = inhibition” value was -33.9% (inactive).

As for `CCc1cccc2c(C=C(C#N)C#N)cn(CC(=O)N3CCCC3)c12`, the “activity, negative = inhibition” value was 53.7% (inactive).

Turning to `N#CC(=C1CCCC1)c1nc(-c2ccccc2)cs1`, the AC50 was 1.41 µM (active).

In the case of `O=c1c2c(-c3cccs3)csc2[nH]c(=S)n1-c1ccccc1`, the AC50 is 10 µM (active).

Consider `CN(C)CC(O)COc1ccc(C(C)(C)c2ccc(OCC(O)CN(C)C)cc2)cc1` (stereo not drawn), for which the “activity, negative = inhibition” value was -6.76% (inactive).

As for `O=C(O)NCC1CCCCC1` (tested in a mixture with another compound), the “activity, negative = inhibition” value is -22.4% [at 11.4 µM] (inactive).

Consider `O=C(c1cccc(F)c1)N1CCC[C@@]2(CCN(C(c3ccccc3)c3ccccc3)C2)C1`, for which the “activity, negative = inhibition” value is 10.6% (inactive).

Take `CSc1ccc2c(c1)[C@H](N1CCN(C)CC1)Cc1ccccc1S2`: the AC50 result was “inactive and 2.51 µM (active) and 7.94 µM (active)”.

As to `Cc1ccc2oc(-c3cccc(NC(=S)NC(=O)/C=C/c4ccco4)c3)nc2c1`, the AC50 is 6.31 µM (active).

For `O=C(/C=C/c1cccnc1)c1ccc(NC(=O)c2cccc(Br)c2)cc1`, the AC50 is 2.51 µM (active).

Turning to `c1cc(-c2sc(-c3ccncc3)c(-c3ccncc3)c2-c2ccncc2)ccn1`, the AC50 was 1.58 µM (active).

Take `Cc1noc(C)c1C(=O)N1CCC[C@@]2(CCN(c3ncccn3)C2)C1`: the “activity, negative = inhibition” value was -14% (inactive).

In the case of `O=C1CN(c2nc(-c3ccccc3)c3cc(Br)ccc3n2)c2ccccc2N1`, the “activity, negative = inhibition” value is -16.6% (inactive).

Consider `COC(=O)c1cc(C#N)c(NCc2ccc(Cl)cc2Cl)nc1C`, for which the “activity, negative = inhibition” value is -14% (inactive).

As for `CCOC(=O)c1cc2c(C)n(-c3ccc(C)cc3)c(C)c2ccc1=O`, the AC50 is 14.1 µM (active).

For the compound `N=C1SCC(=O)N1c1nc(-c2ccccc2)cs1`, the “activity, negative = inhibition” value was -7.37% (inactive).

On to `Cc1ccc(OCCNC(=O)c2cncc(Br)c2)cc1C`, for which the AC50 was 6.31 µM (active).

For the compound `C[C@@](Cc1ccc(O)c(O)c1)(NN)C(=O)O`, the “activity, negative = inhibition” value was -35.7% (inactive).

As to `O=c1c(-c2ccc(F)cc2)nc2cnc(Nc3ccccc3)nc2n1Cc1cccs1`, the “activity, negative = inhibition” value is -8.61% (inactive).

Consider `CCOC(=O)CSc1ncc(OC)c(Sc2ccc(Cl)cc2)n1`, for which the AC50 was 1.78 µM (active).

For `c1ccc2c[n+](Cc3ccnc4ccccc34)ccc2c1`, the activity, negative = inhibition was 10.8% [at 11.4 µM] (inactive).

`CCCCCCCNS(=O)(=O)c1cccc2c(Cl)cccc12`: the AC50 was 0.126 µM (active).

On to `COc1ccccc1CN1CC2(CCN(S(C)(=O)=O)CC2)C1`, for which the “activity, negative = inhibition” value was 20.8% (inactive).

Turning to `CN(C)c1ncc2nc(CCc3ccccc3)c(=O)n(CCC#N)c2n1`, the AC50 is 10 µM (active).

Turning to `CCOC(=O)NC(=O)CSc1nc2ccc(OCC)cc2[nH]1`, the AC50 is 14.1 µM (active).

For `O=C(O)c1ccccc1NCn1c(=S)sc2ccccc21`, the “activity, negative = inhibition” value was -40.3% [at 11.4 µM] (inactive).

On to `CCCCN(c1ccccc1)c1ncnc2c1cnn2C`, for which the activity, negative = inhibition is -9.3% [at 11.4 µM] (inactive).

Take `COC(=O)CCC(=O)NNC(=O)c1ccc(Br)cc1`: the “activity, negative = inhibition” value was -12.7% (inactive).

For `COc1ccc(C(=O)N2CCC3(CCCN(Cc4ccncc4)C3)CC2)cc1`, the “activity, negative = inhibition” value is -36.4% (inactive).

On to `CC1CCCC(C)N1CCNC(=O)Cn1nc(-c2ccccc2)ccc1=O` (stereo not drawn), for which the “activity, negative = inhibition” value is -25.2% (inactive).

On to `Cc1cccc(NC(=O)NNC(=O)c2cc(-c3ccccc3Cl)nc3ccccc23)c1`, for which the AC50 is 3.16 µM (active).

As for `CCn1c(SCC(=O)Nc2sc3c(c2C(N)=O)CCC(C)C3)nnc1-c1ccco1` (stereo not drawn), the AC50 is 7.08 µM (active).

Take `CN(C)C(=O)c1ccc(-c2cc(N(C)Cc3ccco3)ncn2)cc1`: the “activity, negative = inhibition” value is -41.6% (inactive).

Turning to `O=C(Nn1cc(C(=O)N2CCN(c3ccccc3F)CC2)c2ccccc2c1=O)c1cnccn1`, the “activity, negative = inhibition” value is 5.4% (inactive).

With `COc1ccc2[nH]cc(CCNc3ccnc(-c4c(C)noc4C)n3)c2c1`, the AC50 was 1.58 µM (active).

For the compound `COC(=O)c1ccccc1NS(=O)(=O)c1ccc2c3c(cccc13)C(=O)N2`, the AC50 is 0.794 µM (active).

Regarding `O=C(O)c1ccc(Sc2nnnn2-c2ccccc2)c([N+](=O)[O-])c1`, the “activity, negative = inhibition” value was -3.77% (inactive).

With `O=C(O)c1nc(-c2ccccc2)[nH]c1C(=O)O`, the AC50 was 3.16 µM (active).

With `C=CCN=C1CC(C)(C)CC(=O)/C1=C(\O)c1ccccc1`, the AC50 is 25.1 µM (active).

Turning to `CCOC(=O)C1=C(CSc2nc3ccccc3s2)NC(=O)NC1c1cc(C)ccc1C` (stereo not drawn), the AC50 is 7.94 µM (active).

`CC(=O)N1CCC2(CCCN(C(=O)Nc3cccc(F)c3)C2)CC1`: the “activity, negative = inhibition” value was -27.7% (inactive).

As for `COc1ccc2[nH]cc(CCNc3cc(-c4ccccc4C(F)(F)F)ncn3)c2c1`, the AC50 was 10 µM (active).

Regarding `CCN(CC)CCc1nc(-c2ccccc2)no1`, the activity, negative = inhibition is -20.7% [at 25.6 µM] (inactive).

With `O=C(NCc1ccco1)c1ccccc1NS(=O)(=O)c1ccc(Br)s1`, the AC50 is 1.58 µM (active).

`C[C@@H](C(=O)Nc1ccc2ccccc2c1)[C@H]1C[C@]1(C)[C@H](NC(=O)OCc1ccccc1)c1ccccc1`: the AC50 was 1 µM (active).
